Data reported in PubChem BioAssay (NCI).
About 83,000 compounds went through this panel and 20% of them were active in at least one assay; those are over-represented in the sample as a whole.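 Cell lines were cultured in 96-well plates, exposed to a single compound concentration, and assessed for percent growth 48 hours later.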 Values without a mark were called inactive. Active and inactive are the calls of the source. The calls were made as follows: active = growth percent below 10; inactive = the rest.

These compounds were tested on MDA-MB-468 breast (assay: NCI-60 one-dose screen, 48 h (100 = growth as untreated, 0 = no growth, -100 = all killed)). Conditions: 10 µM unless noted.

| SMILES | growth |
| --- | --- |
| CCOC(=O)N[C@H]1CCc2c(Br)c(OC)c(OC)c(OC)c2-c2ccc(SC)c(=O)cc21 | -14.7% (active) |
| Oc1c(I)cc(I)cc1I | 102% |
| O=C1CCC(=O)N1SC(Cl)(Cl)Cl | 116% |
| COc1cc(C2CC(=O)Nc3nc(N)[se]c32)cc(OC)c1OC (stereo not given) | 99.3% |
| CCOC(=O)[C@@H](C)C[C@H](Cc1ccccc1)NC(=O)c1csc([C@@H](C[C@H](C(C)C)N(C)C(=O)[C@@H](NC(=O)[C@H]2CCCCN2C)C(C)(C)CC)OC(C)=O)n1 | 19.5% |
